From PubChem BioAssay
The list is not random: actives were taken first. Their share in the collection is about 19%.
ELG1 DNA repair = ELG1-dependent DNA repair inhibition; HEK293T ELG1-luciferase reporter, luminescence, 16 h; DNA damage induced by 5-fluorouridine; Potency, µM (top dose mostly 46.1 µM), for inactives: at the top dose activity change, negative = inhibition, actives largely listed as inhibitors; 2.3% of 330,000 active; note: potency is the fitted concentration of half-maximal effect; nearly all actives have a fitted effect of over 55% in size
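Overnight (16 hr) co-exposure of 2,000 cells/well to 5-fluorouridine and compound at 37 °C preceded detection. Luciferase was quantified via ONE-Glo luminescence; loss of signal denotes inhibition.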
DT40 TDP1 no CPT = qHTS for Inhibitors of human tyrosyl-DNA phosphodiesterase 1 (TDP1): qHTS in cells in absence of CPT; DT40 Tdp1-/- hTDP1 cells, no CPT, ATP luminescence, 48 h; Potency, µM (highest dose often 46.2 µM), without a hit: at the highest dose activity change, negative = growth inhibition, hits mostly inhibitors; 15% of 420,000 active; note: potency is the fitted concentration of half-maximal effect; nearly all actives have a fitted effect of over 55% in size
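Camptothecin absent (DMSO only). Human TDP1-complemented DT40 knockout cells, 400 cells/well, 37 °C for minimum 48 hr; ATP measured via CellTiter-Glo, 30 min dark incubation, luminescence.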
TDP1 cell CPT = growth inhibition of DT40 Tdp1-/-;hTDP1 cells with camptothecin (screen for TDP1 inhibitors); chicken DT40 Tdp1-/-;hTDP1 cells + 20 nM CPT, ATP luminescence, 48 h; Potency, µM (highest dose often 46.2 µM), for the others: at the highest dose activity change, negative = growth inhibition, hits mostly inhibitors; 12% of 420,000 active; AID 686979; note: potency is the fitted concentration of half-maximal effect; nearly all actives have a fitted effect of over 55% in size
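Chicken DT40 Tdp1-/- cells complemented with human TDP1, 400 cells/well, exposed to compounds plus 20 nM camptothecin for at least 48 h at 37 C; viability read as ATP content by CellTiter-Glo luminescence.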
Giardia killer = Giardia lamblia killing; AID 540267; 0.15% of 340,000 active; activity change, % at 7.66 µM, hits read low; Giardia lamblia trophozoite viability; in the data active = activity change below about -80%; inconclusive = between about -30% and that limit;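 note: parasites exposed to compound for two days anaerobically before the ATP read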
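Each well holds 100 Giardia trophozoites and compound. After two days (48 hrs) at 37 deg C in anaerobic conditions, ATP is quantified by luminescence.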
TDP1 block = inhibitors of human tyrosyl-DNA phosphodiesterase TDP1; AID 485290; 0.28% of 350,000 active; recombinant TDP1, AlphaScreen DNA substrate cleavage; Q9NUW8; Potency, µM (highest dose often 130 µM), without a hit: top-dose activity change, negative = inhibition, most hits filed as inhibitors; note: potency is the fitted concentration of half-maximal effect; nearly all actives have a fitted effect of over 40% in size
Target sequence (Q9NUW8 whole entry, looked up): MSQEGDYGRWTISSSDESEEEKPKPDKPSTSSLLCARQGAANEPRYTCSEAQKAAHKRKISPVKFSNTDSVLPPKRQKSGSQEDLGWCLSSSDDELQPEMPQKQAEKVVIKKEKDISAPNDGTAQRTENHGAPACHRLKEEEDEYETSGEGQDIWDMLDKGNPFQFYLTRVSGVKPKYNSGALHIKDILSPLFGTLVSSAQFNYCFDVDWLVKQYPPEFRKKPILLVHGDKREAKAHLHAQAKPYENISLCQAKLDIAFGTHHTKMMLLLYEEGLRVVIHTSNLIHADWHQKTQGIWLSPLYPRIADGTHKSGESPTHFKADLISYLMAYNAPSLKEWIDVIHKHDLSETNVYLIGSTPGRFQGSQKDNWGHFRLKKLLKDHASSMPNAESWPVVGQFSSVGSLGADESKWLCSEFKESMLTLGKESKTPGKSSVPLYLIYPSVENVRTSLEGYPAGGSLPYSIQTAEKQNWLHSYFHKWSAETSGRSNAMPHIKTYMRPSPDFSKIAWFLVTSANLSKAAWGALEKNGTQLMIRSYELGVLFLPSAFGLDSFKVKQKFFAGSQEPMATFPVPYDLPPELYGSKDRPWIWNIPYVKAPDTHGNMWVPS
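Tdp1 1 nM final; 15 min RT w/ cpd; substrate 15 nM, 5 min; beads 10 ug/ml, 10 min; AlphaScreen read. Neg ctrl: no enzyme.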
IL1B secr inh = inhibitors of inflammasome signaling (IL-1 beta secretion); AID 743279; 4.7% of 360,000 active; activity change, % at 57.5 µM; THP-1 LPS/ATP IL-1B secretion, AlphaLISA, 16 h; active compounds read low; in the data active = activity change below about -50%; inconclusive = mostly about -30% to -49%
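Secreted IL-1B measured by AlphaLISA bead assay after 16 h compound exposure of THP-1 cells; compounds (final up to 57.5 uM) added 1 h before LPS (250 ng/mL) and ATP (1.25 mM) stimulation; lower signal means less secretion.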
Active calls of the source: *; ? = inconclusive; · = not tested or not shown; [ ] = another dose, or the depositor's remark. Unless noted, calls come from the whole dose curve; as a rule, active = well fitted curve in the direction sought with a large enough effect; inconclusive = small, poorly fitted or top-dose-only effect, or another doubt; inactive = no such curve, though single readings can be large; an effect the other way counts as inactive or inconclusive. % is set by controls: 0 for no effect and ±100 for the full control effect.

SMILES | ELG1 DNA repair | DT40 TDP1 no CPT | TDP1 cell CPT | Giardia killer | TDP1 block | IL1B secr inh
CCOc1ccc(N2C(=O)/C(=C/c3ccco3)C(=O)NC2=S)cc1 | -10.7% | -0.3% | -14.5% | -19.0 | · | -0.4
O=C1OC(=O)C2C1[C@@H]1CC[C@H]2O1 (stereo not given in full) | ? | 4.7% | 16.9% | 13.9 | -8.7% | 18.4
COc1cc2c(cc1O)[C@@H]1Cc3ccc(OC)c(O)c3CN1CC2 | ? | 4.11µM* | 4.61µM* | 8.9 | · | 18.5
COc1ccc(C=C(C#N)c2ccc(OC)cc2)cc1 | · | ? | ? | -16.1 | · | -57.5*
Cc1cc(C)n2c(Nc3ccc4c(c3)OCCO4)c(-c3cc4ccccc4o3)nc2n1 | · | 20.6µM* | ? | · | · | 18.6
C[C@H]1[C@@H](O)[C@@H](C)/C=C\C=CCC\C=C/C=C\C=C/C=C[C@@H](O[C@H]2O[C@@H](C)[C@@H](O)[C@@H](N)[C@@H]2O)C[C@@H]2O[C@@](O)(C[C@@H](O)[C@H]2C(=O)O)C[C@@H](O)[C@@H](O)CC[C@@H](O)C[C@@H](O)C[C@@H](O)CC(=O)O[C@H]1C | · | · | · | · | 3.1%[21 µM] | ·
CC(C)c1c(C(=O)NC(c2cccnc2)C(F)(F)F)cnn1-c1nccc(-c2cccs2)n1 (stereo not given) | · | 13µM* | ? | · | · | ·
COc1cccc(C(c2nnnn2C2CCCC2)N2CCC3(CC2)C(=O)NCN3c2ccccc2)c1OC (stereo not given) | · | 14.6µM* | ? | · | · | ?
CC(C)(C)OC(=O)N1CC[C@H]1COc1cnc[c]([Sn]([CH3])([CH3])[CH3])c1 | · | · | · | · | 6.1%[21 µM] | ·
O=C1c2cc([N+](=O)[O-])ccc2-c2ncccc21 | -7.1% | ? | ? | ? | · | 5.4
O=C(O)CF | · | -9.1% | -1.9% | · | 2.7% | ·
C=CCCC[C@@H]1OC(=O)CNC(=O)C([C@@H](C)CC)NC(=O)[C@@H]2CCCN2C(=O)C([C@@H](C)CC)OC(=O)[C@H](Cc2ccccc2)N(C)C(=O)[C@H](C(C)C)NC(=O)C1(C)C (stereo not given in full) | · | 16.4µM* | 13µM* | · | · | -52.4*
CC(C)CC(NC(=O)CCCNC(=O)CCC(=O)OC1O[C@H]2OC3(C)CC[C@H]4[C@H](C)CCC(C1C)C24OO3)C(=O)O (stereo not given in full) | ? | 0.184µM* | 0.206µM* | -12.4 | · | -5.5
O=[N+]([O-])c1cc(Cl)c(O)c(-[n+]2c(-c3ccccc3)cc(-c3ccccc3)cc2-c2ccccc2)c1 | ? | 8.2µM* | 13µM* | -2.5 | · | -5.3
CCc1ccc(CN2CCN(Cc3ccc(SC)cc3)CC2)cc1 | 5.8µM* | 20.6µM* | ? | 8.6 | -1.2% | -90.6*
C=CCc1cc(OC)c2c(c1)OCO2 | 15.6% | -0.5% | -2.3% | -5.2 | 4.8% | 11.1
O=C(NN1C(=O)C2C3C=CC([C@H]4CC34)[C@@H]2C1=O)c1ccc(Br)cc1 (stereo not given in full) | ? | -6.8% | -6.8% | -7.3 | 6.3% | 29.9
COC(=O)C1=C(c2ccc(Cl)c(C(F)(F)F)c2)C[C@@H]2CC[C@H]1N2C(=O)N1CCC(O)(c2ccc(Cl)cc2)CC1 | ? | ? | ? | 4.7 | 1.0% | -82.6*
O=[N+]([O-])c1ccc(C[n+]2c(-c3ccccc3)cc(-c3ccccc3)cc2-c2ccccc2)cc1 | ? | 2.31µM* | 2.59µM* | 1.0 | 1.2% | ?
O=C(Cn1cc(C(=O)c2ccccc2)c2ccccc21)Nc1ccc(Br)cc1 | · | 23.1µM* | ? | · | 0.0% | ·
Nc1ccc(CCN2CCN(c3cccc(C(F)(F)F)c3)CC2)cc1 | · | 23.1µM* | ? | 49.1 | 9.5%[56.1 µM] | -9.8
CC(C)[C@H](NC(=O)[C@H](CC(=O)O)NC(=O)[C@H](Cc1ccccc1)NC(=O)[C@@H](C)NC(=O)[C@@H](N)Cc1ccc(O)cc1)C(=O)N[C@H](C(=O)NCC(N)=O)C(C)C | · | · | · | · | 5.6% | ·
COC(=O)c1ccccc1N | · | · | · | · | 12.7% | ·
COc1cc2c(cc1-c1cc3cc4ccoc4cc3oc1=O)OCO2 | · | -3.2% | -5.5% | · | -4.5%[56.1 µM] | ·
CCOC(=O)[C@]12Cc3cc(C)ccc3[C@H]1N(C)C(=O)c1ccccc12 | · | 16.4µM* | 16.4µM* | · | · | -13.1
SMILES | ELG1 DNA repair | DT40 TDP1 no CPT | TDP1 cell CPT | Giardia killer | TDP1 block | IL1B secr inh
O=C(OCc1c(-c2ccccc2)ncc2ccccc12)c1ccc(C(F)(F)F)cc1 | ? | 5.8µM* | ? | 20.2 | -0.1% | 17.8
Clc1ccc(C2CC3CCC2N3)cn1 (stereo not given) | · | -1.6% | -9.7% | · | ? | ·
c1ccc(CNCCc2c[nH]c3ccccc23)cc1 | -5.5% | -28.9% | -23.8% | -2.7 | · | -10.1
O=C(Oc1ccccc1)N1CCC[C@@]2(CCN(Cc3nccs3)C2)C1 | · | -25.1% | -2.4% | · | · | ·
COC(=O)C[C@@](O)(CCC(C)(C)O)C(=O)O[C@@H]1C(OC)=C[C@]23CCCN2CCc2cc4c(cc2[C@@H]13)OCO4 | · | · | · | · | 3.6% | ·
COC(=O)[C@@]12CCCCN1[C@H](c1ccc(-c3ccc(Cl)c(Cl)c3)c(OC)c1)[C@@H]1C(=O)N(C)C(=O)[C@@H]12 | · | 10.3µM* | 11.6µM* | -21.6 | · | -51.6*
COc1ccc(Cl)cc1NC(=O)c1sc2nc3c(cc2c1N)N1CCC3CC1 | · | -24.4% | 0.9% | · | 4.7% | ·
O=C(Nc1ccc2c(c1)OCO2)c1cccn(Cc2cccc([N+](=O)[O-])c2)c1=O | · | -24.4% | -9.7% | · | -2.6% | ·
Cc1ccc(-n2c(/C=C/c3ccc(Br)s3)nc3ccccc3c2=O)cc1C | · | ? | ? | · | 2.6% | ·
Cc1cc(/C=C2/C(=O)NC(=O)N(C)C2=O)c(C)n1-c1ccccc1 | -10.7% | -8.9% | -7.8% | 4.0 | -2.7% | 6.2
Cc1cc(OCC(=O)NCc2ccc(S(N)(=O)=O)cc2)c2c3c(c(=O)oc2c1)CCC3 | 25.6% | 6.4% | 1.9% | 2.6 | -4.2% | ?
OCC(CBr)(CBr)CBr | ? | ? | -1.0% | 2.3 | -5.2% | 19.0
CCCC(C)C1(CC)C(=O)N=C(S)NC1=O (stereo not given) | · | 2.8% | 0.7% | · | 7.3%[56.1 µM] | ·
Cc1ccc2c(c1)C1CN(C)CCC1N2C(=O)Nc1ccc(Cl)cc1 (stereo not given) | ? | 25.9µM* | ? | -12.4 | 2.1% | -72.0*
C=C(C)[C@]12C[C@@H](C)[C@@]34OC(Cc5ccccc5)(O[C@@H]1[C@@H]3C=C(COC(=O)Cc1cc(I)c(O)c(OC)c1)C[C@]1(O)C(=O)C(C)=C[C@@H]41)O2 | · | · | · | · | 11.2% | ·
O=C1NCCOC(=O)[C@H](Cc2ccc(F)cc2)CC/C=C/C[C@H]1CC(=O)N(CCO)Cc1ccccc1 | ? | ? | ? | 2.7 | 0.0% | -6.0
CN1Cc2c(ccc3c2OCO3)[C@@H]2[C@@H](O)Cc3cc4c(cc3[C@@H]21)OCO4 | · | · | · | · | 13.8%[21 µM] | ·
CCCCCOc1ccc(C)cc1CN(CCCl)CCCl | ? | 16.4µM* | 16.4µM* | 5.7 | -5.1% | ·
CCC(C)(C)n1nnnc1C(c1cccc(C#N)c1)N1CCN(c2cc(C)ccc2C)CC1 (stereo not given) | -3.5% | 23.1µM* | 16.4µM* | -8.3 | 2.1% | 23.9
CC1=CC(=C2C(=O)NC(=O)NC2=O)C=C(C(F)(F)F)N1Cc1ccccc1 | ? | 18.4µM* | ? | 5.6 | 7.2% | 9.9
